Results filed as inconclusive are left out. The source made the active and inactive calls. Calls come from the whole dose curve; as a rule, active = well fitted curve in the direction sought with a large enough effect; inconclusive = small, poorly fitted or top-dose-only effect, or another doubt; inactive = no such curve, though single readings can be large; an effect the other way counts as inactive or inconclusive.
Experiments:
MKL-1 = assay: qHTS assay to identify novel small-molecules to repurpose for Merkel cell carcinoma treatment (AID 1296009); settings: MCC and control cell lines, CellTiter-Glo viability, 72 h; series mostly up to 46 µM; note: nearly all actives have a fitted effect of over 60% in size; note: potency is the fitted concentration of half-maximal effect
Method in brief: (§1)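 qHTS format: cells treated with library compounds in DMSO across 8 (NPC) or 11 (MIPE) concentrations. Readout after 72 hr at 37 degree celsius was CellTiter-Glo luminescence.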

MKL-2 = assay: as above; settings: MCC and control cell lines, CellTiter-Glo viability, 72 h; series mostly up to 46 µM
Method in brief: as §1

C33A = assay: Primary qHTS to identify gynecologic anti-cancer compounds using libraries of approved drugs and bioactive compounds (AID 1345084); settings: Gynecologic cancer cell panel viability, ATPlite luminescence, 48 h; series mostly up to 57.5 µM; note: nearly all actives have a fitted effect of over 55% in size; note: potency is the fitted concentration of half-maximal effect
Method in brief: (§2)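 Luminescence from the ATPlite ATP-monitoring reagent indicates viable cell number; lower signal means cytotoxicity. Cells received compound 16 h after seeding and were exposed for 48 h across five concentrations.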

Es-2 = assay: as above; settings: Gynecologic cancer cell panel viability, ATPlite luminescence, 48 h; series mostly up to 57.5 µM
Method in brief: as §2

HeLa = assay: as above; settings: Gynecologic cancer cell panel viability, ATPlite luminescence, 48 h; series mostly up to 57.5 µM
Method in brief: as §2

JEG-3 = assay: as above; settings: Gynecologic cancer cell panel viability, ATPlite luminescence, 48 h; series mostly up to 57.5 µM
Method in brief: as §2

PA-1 = assay: as above; settings: Gynecologic cancer cell panel viability, ATPlite luminescence, 48 h; series mostly up to 57.5 µM
Method in brief: as §2

Tov-21-G = assay: as above; settings: Gynecologic cancer cell panel viability, ATPlite luminescence, 48 h; series mostly up to 57.5 µM
Method in brief: as §2

Tov112D = assay: as above; settings: Gynecologic cancer cell panel viability, ATPlite luminescence, 48 h; series mostly up to 57.5 µM
Method in brief: as §2

WaGa = assay: qHTS assay to identify novel small-molecules to repurpose for Merkel cell carcinoma treatment (AID 1296009); settings: MCC and control cell lines, CellTiter-Glo viability, 72 h; series mostly up to 46 µM; note: nearly all actives have a fitted effect of over 60% in size; note: potency is the fitted concentration of half-maximal effect
Method in brief: as §1

CAOV3 = assay: Primary qHTS to identify gynecologic anti-cancer compounds using libraries of approved drugs and bioactive compounds (AID 1345084); settings: Gynecologic cancer cell panel viability, ATPlite luminescence, 48 h; series mostly up to 57.5 µM; note: nearly all actives have a fitted effect of over 55% in size; note: potency is the fitted concentration of half-maximal effect
Method in brief: as §2

CASKI = assay: as above; settings: Gynecologic cancer cell panel viability, ATPlite luminescence, 48 h; series mostly up to 57.5 µM
Method in brief: as §2

Hek293T = assay: as above; settings: Gynecologic cancer cell panel viability, ATPlite luminescence, 48 h, control line for the selectivity index; series mostly up to 57.5 µM
Method in brief: as §2

OV90 = assay: as above; settings: Gynecologic cancer cell panel viability, ATPlite luminescence, 48 h; series mostly up to 57.5 µM
Method in brief: as §2

SKOV3 = assay: as above; settings: Gynecologic cancer cell panel viability, ATPlite luminescence, 48 h; series mostly up to 57.5 µM
Method in brief: as §2

UISO = assay: qHTS assay to identify novel small-molecules to repurpose for Merkel cell carcinoma treatment (AID 1296009); settings: MCC and control cell lines, CellTiter-Glo viability, 72 h; series mostly up to 46 µM; note: nearly all actives have a fitted effect of over 60% in size; note: potency is the fitted concentration of half-maximal effect
Method in brief: as §1

[1] = Drug repurposing screens with cells derived from glioblastoma tumor samples (AID 1345199); settings: GBM patient neurospheres viability, ATP luminescence, 48 h; note: nearly all actives have a fitted effect of over 40% in size
Method in brief: (§3)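 Four patient lines of CD133+ GBM neurospheres were screened at several concentrations; hits were retested in those lines plus three slower-growing GBM lines, using 48-hour treatment and ATP-based viability.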

astro = assay: as above; settings: viability, ATP luminescence, 48 h; series mostly up to 45.9 µM
Method in brief: as §3
% is set by controls: 0 for no effect and ±100 for the full control effect.

CC(C)(C)Cn1c(N)nc2ccc(-c3[nH]c(C(C)(C)C)nc3-c3ccc(F)cc3)nc21
inactive: Potency (MKL-1) | Potency (MKL-2) | Potency (C33A) | Potency (Es-2) | Potency (HeLa) | Potency (JEG-3) | Potency (PA-1) | Potency (Tov-21-G) | Potency (Tov112D)

COc1ccc2c(Oc3ccc(NC(=O)c4c(C)n(CC(C)(C)O)n(-c5ccccc5)c4=O)cc3F)ccnc2c1
inactive: Potency (MKL-1) | Potency (MKL-2) | Potency (WaGa) | Potency (C33A) | Potency (CAOV3) | Potency (CASKI) | Potency (Es-2) | Potency (HeLa) | Potency (Hek293T) | Potency (JEG-3) | Potency (OV90) | Potency (PA-1) | Potency (Tov-21-G) | Potency (Tov112D)

NC(CO)(CO)CCc1ccc(Sc2cccc(OCc3ccccc3)c2)cc1Cl
active: Potency (MKL-1) 13.2 µM | Potency (MKL-2) 23.5 µM | Potency (WaGa) 5.26 µM

O=c1cc(CN2CCOCC2)occ1OCCCCCSc1ccnc2cc(C(F)(F)F)ccc12
inactive: Potency (MKL-1) | Potency (MKL-2) | Potency (Tov-21-G) | Potency (Tov112D)
active: Potency (Hek293T) 31.6 µM

CC(=O)N(C)C1(c2ccccc2)CCN(CCC[C@]2(c3ccc(Cl)c(Cl)c3)CCCN(C(=O)c3ccccc3)C2)CC1
inactive: Potency (MKL-1) | Potency (WaGa)
active: Potency (MKL-2) 20.9 µM | Potency (CASKI) 22.4 µM | Potency (SKOV3) 22.4 µM

O=C(O)CCC1CCC(c2cc(F)ccc2F)(S(=O)(=O)c2ccc(Cl)cc2)CC1 (centres undefined)
inactive: Potency (MKL-1) | Potency (UISO)

O=c1cc(-c2ccccc2)oc2cc(O)c(O)c(O)c12
inactive: Potency (MKL-1) | Potency (UISO)

COc1cc2ncnc(-n3nc(-c4ccccn4)nc3N)c2cc1OC
inactive: Potency (MKL-1) | Potency (MKL-2) | Potency (WaGa) | Potency (C33A) | Potency (CASKI) | Potency (Es-2) | Potency (HeLa) | Potency (Hek293T) | Potency (JEG-3) | Potency (OV90) | Potency (PA-1) | Potency (Tov-21-G) | Potency (Tov112D)

CC(=O)Oc1cc2c(s1)CCN(C(C(=O)C1CC1)c1ccccc1F)C2 (centres undefined)
inactive: Potency (C33A) | Potency (CASKI) | Potency (Es-2) | Potency (HeLa) | Potency (Hek293T) | Potency (JEG-3) | Potency (OV90) | Potency (PA-1) | Potency (SKOV3) | Potency (Tov-21-G) | Potency (Tov112D) | activity, negative = cell killing ([1]; at 45.9 µM (top of the series), tumour line B) 4.77% | activity, negative = cell killing ([1]; at 45.9 µM (top of the series), tumour line D) -7.3% | activity, negative = cell killing ([1]; at 46 µM (top of the series), tumour line A) -27.4% | Potency (astro)
active: Potency (MKL-1) 11.8 µM | Potency (MKL-2) 10.5 µM | Potency (WaGa) 10.5 µM

O=C(O)c1cc(O)c2c(c1)C(=O)c1cccc(O)c1C2=O
inactive: Potency (MKL-1) | Potency (MKL-2) | Potency (WaGa)

Reference: PubChem BioAssay (NCATS)
